EPAC2 agonist: EPAC2 (human) agonism; EPAC2 activation, biochemical qHTS; response scale: 100% = 6.5 mM cAMP response; Potency, µM (doses to about 154 µM), without a hit: at the top dose activation, actives largely listed as activators; 360,000 compounds, 0.079% hits; AID 720711; also: nearly all actives have a fitted effect of over 50% in size
Target sequence (Q8WZA2 whole entry, looked up): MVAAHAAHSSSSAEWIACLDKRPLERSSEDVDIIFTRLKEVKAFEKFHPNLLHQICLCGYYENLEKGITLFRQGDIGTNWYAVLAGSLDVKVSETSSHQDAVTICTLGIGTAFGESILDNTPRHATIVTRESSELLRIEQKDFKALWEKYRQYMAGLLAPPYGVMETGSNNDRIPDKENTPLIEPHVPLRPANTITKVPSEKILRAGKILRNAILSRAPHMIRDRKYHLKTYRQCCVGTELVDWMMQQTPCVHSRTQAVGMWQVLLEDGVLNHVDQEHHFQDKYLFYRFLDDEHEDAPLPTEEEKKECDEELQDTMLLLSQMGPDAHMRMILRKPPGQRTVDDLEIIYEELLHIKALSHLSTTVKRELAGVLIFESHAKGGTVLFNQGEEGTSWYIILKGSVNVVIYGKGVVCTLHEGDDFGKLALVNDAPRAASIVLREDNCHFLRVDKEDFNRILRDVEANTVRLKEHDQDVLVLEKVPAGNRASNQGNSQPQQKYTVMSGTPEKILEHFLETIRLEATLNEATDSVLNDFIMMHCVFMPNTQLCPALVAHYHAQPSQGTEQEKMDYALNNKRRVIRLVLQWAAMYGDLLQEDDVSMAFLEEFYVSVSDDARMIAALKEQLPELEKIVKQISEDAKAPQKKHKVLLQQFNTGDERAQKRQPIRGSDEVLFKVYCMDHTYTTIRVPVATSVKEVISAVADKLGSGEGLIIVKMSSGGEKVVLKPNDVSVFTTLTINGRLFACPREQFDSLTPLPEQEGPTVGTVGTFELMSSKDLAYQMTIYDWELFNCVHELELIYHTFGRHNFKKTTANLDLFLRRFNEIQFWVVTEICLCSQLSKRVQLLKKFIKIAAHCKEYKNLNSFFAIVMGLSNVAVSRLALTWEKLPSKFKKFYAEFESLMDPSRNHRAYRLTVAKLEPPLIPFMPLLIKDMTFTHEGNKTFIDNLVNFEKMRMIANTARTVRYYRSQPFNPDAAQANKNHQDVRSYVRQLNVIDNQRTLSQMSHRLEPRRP
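Compounds were titrated in qHTS against a Rap1B-BODIPY-GDP (250 nM) complex with EPAC2 (100 nM) and GDP (50 uM). BODIPY-GDP release tracked at 480/540 nm over 30 min at room temperature, normalized to 6.5 mM cAMP.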
BRCA1 expr up: activators of BRCA1 expression | MCF7-BRCA1-FFLuc reporter, luminescence, 48 h; response scale: scaled: vehicle 0%, 10 µM genistein 100% | Potency, µM (series often up to 46.1 µM), for inactives: top-dose activation, hits mostly activators | 380,000 compounds, 1.1% hits | AID 624202; also: nearly all actives have a fitted effect of over 80% in size
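Reporter cells (MCF7, BRCA1 promoter-firefly luciferase) received library compounds across a concentration series for 48 h. End-point luminescence was measured and concentration-effect curves derived after normalization.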
EPAC1 agonist: EPAC1 (human) agonism | O95398 | 360,000 compounds, 0.073% hits | AID 720707 | Potency, µM (titrated, usually from 154 µM), without a hit: top-dose activation, most hits filed as activators | EPAC1 agonist qHTS, biochemical assay; response scale: 100% = response to 6.5 mM cAMP; also: nearly all actives have a fitted effect of over 60% in size
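Read-out is the fluorescence drop as BODIPY-GDP leaves Rap1B (480 nm excitation, 540 nm emission), recorded every 5 minutes over 30 minutes. Reactions held 100 nM EPAC1, 250 nM Rap1B–BODIPY-GDP and 50 uM GDP, with 6.5 mM cAMP setting full activation.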
USP1-UAF1 inh: blocks the human USP1/UAF1 deubiquitinase complex; recombinant USP1/UAF1, Ub-Rhodamine cleavage fluorescence; 390,000 compounds, 0.23% hits; Potency, µM (titrated, usually from 57.1 µM), for inactives: at the top dose activity change, negative = inhibition, actives largely listed as inhibitors; AID 743255; also: % is scaled to controls: 0 for no effect and ±100 for the full control effect; nearly all actives have a fitted effect of over 60% in size
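High-throughput fluorogenic screen: 1nM USP1/UAF1 complex, Ub-Rho substrate 150nM final, 50mM HEPES pH 7.8 with 0.5mM EDTA, 0.1 mg/ml BSA, 1mM TCEP and 0.01% Tween-20.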
EPAC1 antag: blocks human EPAC1 exchange factor. O95398. EPAC1 GEF assay, Rap1b-BODIPY-GDP exchange fluorescence. Potency, µM (highest dose often 115 µM), inactives show top-dose activity change, negative = inhibition, hits mostly inhibitors. 360,000 compounds, 0.14% hits;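 also: plate controls were vehicle for no effect and positive control for full effect; nearly all actives have a fitted effect of over 50% in size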
EPAC2 antag: EPAC2 (human) antagonism. EPAC2 GEF exchange of Rap1B-BODIPY-GDP, fluorescence. Potency, µM (titrated, usually from 114 µM), for inactives: at the top dose activity, negative = inhibition, hits mostly inhibitors. Q8WZA2. 360,000 compounds, 0.18% hits; also: % is scaled to controls: 0 for no effect and ±100 for the full control effect; nearly all actives have a fitted effect of over 45% in size
* = called active by the depositor; ? = inconclusive; . = not tested or not shown; + = active, no number; [ ] = dose if it differs, or a comment. Only some compounds are listed: those with a hit (about 1.4% of all), similar ones and a draw of the others. Calls follow the shape of the dose curve; as a rule, active = well fitted curve in the direction sought with a large enough effect; inconclusive = small, poorly fitted or top-dose-only effect, or another doubt; inactive = no such curve, though single readings can be large; an effect the other way counts as inactive or inconclusive. Potency is read from the fitted curve at half-maximal effect.

SMILES	EPAC2 agonist	BRCA1 expr up	EPAC1 agonist	USP1-UAF1 inh	EPAC1 antag	EPAC2 antag
COc1ccc(NC(=O)CSc2nc3sc4c(c3c(=O)n2-c2ccc(OC)cc2)CCN(C)C4)cc1	?	3.1%	6.0%	-26.7%	-5.6%	70.8µM*
FC(F)Oc1ccc(C2N=C(c3ccccc3)NO2)cc1 (stereo not given)	-3.2%	4.47µM*	12.1%	-27.2%	-20.7%	-8.0%
O=C(COC(=O)C1CC1)Nc1ccc(OC(F)F)cc1	-11.8%	3.7%	-3.4%	-5.1%	-13.0%	-2.9%
CCN1C(=O)/C(=C\N2CCCc3ccccc32)SC1=S	13.1%	-9.6%	7.2%	?	-0.7%	7.3%
CN1c2ccccc2C(C)(C)C12C=Nc1c(cc(N3CCOCC3)c3ccccc13)O2 (stereo not given)	4.4%	-57.8%	10.1%	?	89.1µM*	-25.2%
Cc1ccc(NC(=O)CC(C)S(=O)(=O)c2ccc3c(c2)NC(=O)CO3)cc1Cl (stereo not given)	.	.	.	-8.1%	.	.
O=C(CCCOc1ccccc1)Nc1ccc(Br)cc1	-13.8%	-3.6%	-9.9%	-16.6%	-10.1%	0.9%
CCCCC(=O)Nc1cccc(OCc2cc(=O)n3ccccc3n2)c1	.	.	.	-14.7%	.	.
CN(C)c1ccc(/C=C/c2sc3ccccc3[n+]2CCCCI)cc1	.	-43.9%	.	.	.	.
O=C1C(C2=C(O)c3ccccc3C2=O)=Nc2ccccc21	7.5%	-103.0%	5.9%	14.1µM*	-0.7%	?
COc1ccc(OCc2cc(-c3ccc(Cl)cc3)no2)cc1	12.3%	21.1%	1.8%	-11.5%	-14.0%	4.4%
O=[N+]([O-])c1cc(C=NN2CCCCCC2)ccc1Cl	5.5%	2.82µM*	9.9%	-9.1%	-18.1%	-5.3%
COc1ccc(N/C=C2\CCc3ccccc3C2=O)cc1	100µM*	?	?	?	-20.1%	-0.2%
COC(=O)CSc1nc2sc3c(c2c(=O)n1-c1ccc(C)cc1)CC(C(C)C)OC3 (stereo not given)	.	-4.6%	.	+	.	.
O=C(CSc1ccccc1)NC1CCCCCCC1	11.2%	10µM*	-8.8%	-6.7%	-19.9%	-2.8%
COc1ccccc1NS(=O)(=O)c1ccc2ccccc2c1	22.8%	-0.4%	15.6%	-26.1%	-4.2%	12.6µM*
CC(C)CC(CO)N1CCN(C(=O)c2ccc(Cl)cc2)CCC1=O (stereo not given)	1.4%	7.8%	-12.3%	-25.6%	6.6%	10.5%
COc1ccc(/C=C2\SC(=O)N(CCNC(=O)C3CC4C=CC3C4)C2=O)cc1 (stereo not given)	22.7%	5.62µM*	9.5%	-25.6%	?	-13.2%
COc1ccc(N2CC(NC(=O)C3CC3)CC2=O)cc1OC (stereo not given)	.	5.9%	.	-27.9%	.	.
CCCc1cc(=O)n2[nH]c(-c3ccc(C)cc3)cc2n1	-3.5%	1.41µM*	5.0%	-16.5%	7.4%	-2.2%
CC1=C(C(=O)Nc2cc(Cl)ccc2C)C(c2ccccc2F)n2ncnc2N1 (stereo not given)	.	-4.4%	.	-32.0%	.	.
Nc1cccc(N=[N+]([O-])c2cccc(N)c2)c1	2.9%	?	1.5%	-6.3%	7.9%	-0.8%
O=C(c1ccco1)N1CCN(c2ccc(N3CCCCC3)nn2)CC1	6.1%	10µM*	3.9%	-5.1%	-9.2%	-2.5%
O=C(/C=C/c1ccc2c(c1)OCO2)N1CCN(c2ccc(Cl)cc2)CC1	-8.2%	-37.0%	-11.0%	-6.8%	5.8%	4.1%
Cc1ccc(F)c(S(=O)(=O)NC(=O)C2(C)CCN2C(=O)C2(c3ccc(Cl)cc3)CCC2)c1 (stereo not given)	-1.3%	-3.3%	-3.1%	.	-7.6%	44.7µM*
SMILES	EPAC2 agonist	BRCA1 expr up	EPAC1 agonist	USP1-UAF1 inh	EPAC1 antag	EPAC2 antag
Cc1ccc2nc(NC(=O)C3CCN(C(=O)c4ccc(F)cc4)CC3)sc2c1	-5.7%	-36.4%	-0.2%	-17.2%	-0.2%	-1.4%
CCCN1C(=O)c2ccccc2NC1c1ccc(OC)c(CSc2ccccn2)c1 (stereo not given)	2.2%	0.2%	-6.7%	-4.9%	?	14.1µM*
O=C(COc1ccccc1Cl)Nc1ccccc1C(=O)N1CCOCC1	8.2%	55.8%	2.0%	-18.3%	-6.8%	30.6%
CN(C)c1ccc(/C=C(\C#N)c2ccccc2)cc1	12.0%	2.82µM*	-6.5%	-24.5%	-0.2%	-4.9%
CN(/N=C/c1ccc2c(c1)OCO2)c1ccccc1	0.6%	7.08µM*	16.5%	-6.9%	0.4%	-1.0%
O=C(CSc1ccc(S(=O)(=O)N2CCOCC2)cn1)Nc1ccc(F)c(F)c1	1.3%	1.8%	-13.6%	-14.9%	-11.4%	-3.5%
Nc1c(C(=O)NCC2CCCO2)sc2nc3c(c(-c4ccco4)c12)CC/C3=C\c1ccco1 (stereo not given)	-10.7%	-1.4%	-5.4%	28.2µM*	20µM*	-2.1%
CCc1ccc(CN(C)C(=O)c2cc(COc3ccc(OC)cc3Cl)on2)nc1	3.9%	8.91µM*	1.6%	-12.1%	-25.0%	1.9%
O=C(CSc1ccccn1)c1ccc2c(c1)OCO2	3.6%	7.08µM*	3.7%	-10.8%	7.8%	9.8%
O=c1/c(=C/c2ccc([N+](=O)[O-])cc2)sc2n1CCCN=2	9.2%	3.55µM*	-0.4%	-18.7%	10.1%	7.6%
CCCCn1c(N)c(N(CC(C)C)C(=O)C2CCN(S(=O)(=O)c3ccc(C)c(C)c3)CC2)c(=O)[nH]c1=O	-6.6%	-15.4%	-10.9%	-4.8%	50.1µM*	28.8%
CN(C)S(=O)(=O)c1ccc(Cl)c(NC(=O)COC(=O)/C=C/c2ccc3ccccc3n2)c1	8.5%	2.3%	10.4%	2.9%	-16.3%	-2.1%
O=C(CSc1nc2cc(Cl)ccc2o1)N1CCOCC1	13.6%	40.4%	13.9%	0.4%	12.5%	10.9%
Cc1cc(CN(C)C(=O)c2cc(COc3ccc(F)cc3Cl)on2)n[nH]1	7.5%	7.94µM*	-8.0%	-7.2%	-19.1%	-8.9%
COc1ccc(CNC(=O)c2ccc(-c3c(C)noc3C)c3ccoc23)cc1OC	3.3%	-54.2%	3.7%	.	2.6%	11.0%
Cc1cnc(C(=O)OCC(=O)NCc2ccccc2)cn1	-2.5%	4.0%	4.0%	-20.1%	-0.2%	7.4%
O=C(NCc1ccc2c(c1)CCO2)Nc1ccccc1	4.4%	1.78µM*	-6.5%	-9.1%	-10.0%	13.0%
Cc1occc1C(=O)NNC(=O)C1CCCC1	6.3%	-2.7%	3.8%	-9.7%	-7.0%	3.5%
CCOC(=O)c1sc(Nc2ccccc2Cl)nc1C	9.8%	8.91µM*	-4.6%	-21.4%	-0.1%	-24.5%
CN(C(=O)/C=C/c1ccc2c(c1)OCO2)c1ccccc1	0.5%	3.16µM*	8.3%	-15.8%	0.9%	10.8%
Oc1ccc(-c2csc(Nc3ncccn3)n2)cc1	-3.0%	?	-4.1%	7.9%	-5.7%	0.2%

Compound activity: PubChem BioAssay, National Center for Advancing Translational Sciences (NCATS)
